The values below come from PubChem BioAssay (NCATS).

Structures are written as SMILES. Results filed as inconclusive are left out. Calls of active or inactive are those of the source. Calls follow the shape of the dose curve; as a rule, active = well fitted inhibition curve with a large enough effect; inconclusive = small, poorly fitted or top-dose-only effect; inactive = flat fitted curve, though single readings scatter. Where a SMILES comes first, the peptide text is derived from it. The star is where a group is joined. AFC = O=c1cc(C(F)(F)F)c2ccc(N*)cc2o1
% is scaled to controls: 0 for no effect and ±100 for the full control effect.

The nature of the experiment: P-glycoprotein substrates identified in KB-8-5-11 adenocarcinoma cell line, qHTS therapeutic library screen (AID 1346987). Also: nearly all actives have a fitted effect of over 65% in size. The following applies: KB-8-5-11 (P-gp overexpressing) viability, CellTiter-Glo, 72 h; series mostly up to 44.5 µM; activity change, negative = cytotoxicity: at the top concentration. In outline:
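KB-8-5-11, a colchicine-selected P-gp-overexpressing KB-3-1 subline, was grown without colchicine for the assay. Cells were seeded at 500 cells/well, dosed in concentration-response and incubated 72 h at 37 degree C, 5% CO2. Viability was read by CellTiter-Glo luminescence.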
On the technique in general: Quantitative high-throughput screening tests each substance at several concentrations.
For the compound `CC(=O)N[C@@H](CC(C)C)C(=O)N[C@@H](CCC(=O)O)C(=O)N[C@@H](CCC(=O)O)C(=O)N[C@@H](CC(=O)O)C(=O)Nc1ccc2c(C(F)(F)F)cc(=O)oc2c1` (Ac-LEED-{AFC}), the “activity change, negative = cytotoxicity” value was 0.209% (inactive).
Same read-out and setting: under `C=C1C(OC(C)=O)C(=O)C2C(C)(C)C(OC(C)=O)CCC2(C)C1CC(OC(C)=O)/C(C)=C/COC(C)=O` (stereo not drawn) stands 0.406% [at 17.3 µM] (inactive).
Regarding `CCC[C@@H]1C[C@@H](C(=O)N[C@@H]([C@H]2O[C@H](SC)[C@H](OP(=O)(O)O)[C@@H](O)[C@H]2O)[C@H](C)Cl)N(C)C1`, the Potency entry was “inactive”.
On to `COC(=O)C1=CO[C@@H](O[C@@H]2O[C@H](CO[C@@H]3O[C@H](COC(=O)/C=C/c4ccc(O)cc4)[C@@H](O)[C@H](O)[C@H]3O)[C@@H](O)[C@H](O)[C@H]2O)[C@@H]2C(CO)=CC[C@H]12`, for which the “outcome” value is “inactive [at 17.3 µM]”.
The same measure, in the same setting: in the case of `COc1cc(C[C@H]2COC(=O)[C@@H]2Cc2ccc(O)c(OC)c2)ccc1O` it was “inactive”.
As to `COC1=Cc2c(nc3n(c2=O)C(C)C(=O)NC3(O)C(C)C)OC=C1` (stereo not drawn), the “activity change, negative = cytotoxicity” value was 0.547% (inactive).
For `C=C1CC[C@@H]2[C@](C)(CO[C@@H]3O[C@H](CO)[C@@H](O)[C@H](O)[C@H]3O)CCC[C@@]2(C)[C@@H]1CCC1=CCOC1=O`, the “outcome” value is “inactive [at 17.3 µM]”.
With `COc1cc(/C=C/C(=O)OC(C)(C)C(OC2OC(CO)C(O)C(O)C2O)C(=O)OCc2ccc(OC3OC(CO)C(O)C(O)C3O)cc2)ccc1O` (stereo not drawn), the “outcome” value is “inactive [at 17.3 µM]”.
As for `CC1CCC2(NC1)OC1C(=O)C3C4CCC5CC(O[C@@H]6O[C@H](CO)[C@@H](O)[C@H](O)[C@H]6O[C@@H]6O[C@@H](C)[C@H](O)[C@@H](O)[C@H]6O)CCC5(C)C4CCC3(C)C1C2C` (stereo partly drawn), the “activity change, negative = cytotoxicity” value is 8.48% [at 17.3 µM] (inactive).
`CC1(C)CCC(C)(C)c2cc3c(cc21)Sc1ccccc1N=C3c1ccc(C(=O)O)cc1`: the “activity change, negative = cytotoxicity” value was -19.3% (inactive).
As to `CC(O)C(O)/C=C/C=C/C(=O)O[C@@H]1C=C2COC(=O)[C@]2(O)[C@@]2(C)CCCC(C)(C)C12` (stereo partly drawn), the “activity change, negative = cytotoxicity” value was 2.92% [at 17.3 µM] (inactive).
In the case of `C=CCc1ccc(O[C@@H]2O[C@H](CO[C@@H]3O[C@H](CO)[C@@H](O)[C@H](O)[C@H]3O)[C@@H](O)[C@H](O)[C@H]2O)c(O)c1`, the “activity change, negative = cytotoxicity” value was 3.43% [at 17.3 µM] (inactive).
In the case of `CC1=C(C)C(=O)OC(C(C)(O)C2CCC3C4CC=C5CC(OC6OC(COC7OC(CO)C(O)C(O)C7O)C(O)C(O)C6O)CC(O)C5(C)C4CCC32C)C1` (stereo not drawn), the “outcome” value was “inactive [at 17.3 µM]”.
Consider `O=C(O)c1cc(O)c2cccc(O)c2c1O[C@@H]1O[C@H](CO)[C@@H](O)[C@H](O)[C@H]1O`, for which the compound was called inactive.
On to `COc1ccc(C(=O)O[C@H]2CC(C)=CC[C@@]3(C)[C@@H](OC(C)=O)C[C@@](O)(C(C)C)[C@H]23)cc1`, for which the “activity change, negative = cytotoxicity” value is -2.94% [at 17.3 µM] (inactive).
Regarding `COc1cc(/C=C/C(=O)OC2[C@H](O)CC(O)(C(=O)O)C[C@H]2O)ccc1O` (stereo partly drawn), the call was inactive.
With `NC(Cc1c[nH]c2ccccc12)C(=O)NC(CCC(=O)O)C(=O)O` (stereo not drawn), the compound was classed as inactive.
As to `CC1=C(C)C(=O)OC(C(C)C2C(O)CC3C4C5OC5C5(O)CC(OC6OC(CO)C(O)C(O)C6O)CC(O)C5(C)C4CCC32C)C1` (stereo not drawn), the “outcome” value was “inactive [at 17.3 µM]”.
Take `C[C@@H]1CC[C@]2(C)C(C[C@@H](O)[C@H](O)[C@]23CO3)[C@@]1(C)CCc1ccoc1` (stereo partly drawn): the “activity change, negative = cytotoxicity” value was -1.18% (inactive).
As to `C=C(C(=O)OC)C1CCC2(C)C(O[C@@H]3O[C@H](CO)[C@@H](O)[C@H](O)[C@H]3O)CC(=O)C(C)C2C1O` (stereo partly drawn), the “activity change, negative = cytotoxicity” value is 0.216% [at 17.3 µM] (inactive).
Regarding `CC(/C=C/C1(O)C(C)CC(O)CC1(C)C)OC1OC(CO)C(O)C(O)C1O` (stereo not drawn), the “activity change, negative = cytotoxicity” value is 0.557% (inactive).
For the compound `C[C@@H]1O[C@@H](O[C@H]2[C@H](O[C@H]3CC[C@@]4(C)C(CC[C@]5(C)C4CC=C4C6CC(C)(C)CC[C@]6(C(=O)O[C@@H]6O[C@H](CO[C@@H]7O[C@H](CO)[C@@H](O[C@@H]8O[C@@H](C)[C@H](O)[C@@H](O)[C@H]8O)[C@H](O)[C@H]7O)[C@@H](O)[C@H](O)[C@H]6O)CC[C@]45C)[C@]3(C)CO)OC[C@H](O)[C@@H]2O)[C@H](O)[C@H](O)[C@H]1O` (stereo partly drawn), the outcome is “inactive [at 9.29 µM]”.
Turning to `OC[C@H]1O[C@@H](n2cnc3c2NC=NC[C@H]3O)C[C@@H]1O`, the Potency entry is “inactive”.
In the case of `CNC(=O)Nc1ccc(OC)c(NC(=O)NC(=O)c2cc(F)c(F)cc2Cl)c1`, the compound was called inactive.
In the case of `COC(=O)C1C(CC(C)=O)C=CC(O)C12Oc1cc(C)cc(O)c1C2=O` (stereo not drawn), the “activity change, negative = cytotoxicity” value is 9.55% (inactive).
Take `O=C(c1ccc(F)cc1)C1CCN(CCn2c(=O)nc3n(c2=O)CCCC3)CC1`: the “activity change, negative = cytotoxicity” value was -1.96% (inactive).
On to `CC1(C)C(=O)C(C)(C)c2cc(C(=O)Nc3ccc(C(=O)O)cc3)ccc21`, for which the compound was classed as inactive.
On to `Cc1onc(-c2ccccc2)c1C(=O)N[C@@H]1C(=O)N2[C@@H]1SC(C)(C)[C@@H]2C(=O)O`, for which the Potency entry is “inactive”.
